This is an account of results in the supplement of paper PMC12645437, “Orthogonal IMiD-Degron Pairs Induce Selective Protein Degradation in Cells” (ACS Chemical Biology, 2025).

Whole data set: some 8,300 sequences, median “log2 fold change of degron read counts, EGFP-low vs EGFP+ sorted cells (limma voom), compound-induced degradation” near -1.1, cut for the highest 2% near 3.2. Only a selection was taken, and the highest values are over-represented in it overall.

The target in this test is T1, CRBN, Q96SW2.
T1 chain: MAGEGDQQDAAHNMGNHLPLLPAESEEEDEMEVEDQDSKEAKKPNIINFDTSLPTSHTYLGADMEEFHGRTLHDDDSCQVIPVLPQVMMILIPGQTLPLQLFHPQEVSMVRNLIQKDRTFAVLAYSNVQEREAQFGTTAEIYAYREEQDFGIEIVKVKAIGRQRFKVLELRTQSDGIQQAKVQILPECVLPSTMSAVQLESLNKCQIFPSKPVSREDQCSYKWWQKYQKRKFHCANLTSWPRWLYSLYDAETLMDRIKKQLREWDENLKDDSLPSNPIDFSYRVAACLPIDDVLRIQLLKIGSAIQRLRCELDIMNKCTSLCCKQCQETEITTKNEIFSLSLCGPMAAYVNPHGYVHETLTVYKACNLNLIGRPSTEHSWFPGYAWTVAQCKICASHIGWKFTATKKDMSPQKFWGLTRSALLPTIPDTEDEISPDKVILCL
Briefly: log2 fold change of degron read counts, EGFP-low vs EGFP+ sorted cells (limma voom), compound-induced degradation; higher = more compound-induced degradation of the degron-EGFP fusion; degrons are variants of IKZF1/3 zinc finger 2; compound dose not given here. The conditions noted are these: Jurkat, 18 h.

The mark [1] stands for this setting: compound: compound 19 (5-tert-butyl-thalidomide).
[2] abbreviates: compound: compound 22 (5-morpholino-thalidomide).
Setting [3] is: compound: compound 33 (diphenyl IMiD analogue).
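Also: pooled lentiviral library of zinc finger degron-EGFP fusions in mCherry-positive Jurkat cells, FACS-sorted after compound exposure, with degron abundance counted by next-generation sequencing.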

In the case of FGCPQCGALFTQKGNLLRHIKL [46F_47G_49P_50Q_52G_53A_54L_55F_67L_, Q9UKT9], the “log2 fold change of degron read counts” value was 0.741 under setting [1], -1.93 under setting [2], 1.28 under setting [3] and -2.08 (compound: thalidomide).

Take FSCDICGAKFTQKGNLLRHIKL [46F_47S_49D_50I_52G_53A_54K_55F_67L_, Q9UKT9]: the “log2 fold change of degron read counts” value is, setting by setting: under setting [1], 1.91; under setting [2], 1.04; under setting [3], -1.63; (compound: thalidomide) 0.394.

With FRCPVCGAVFTQKGNLLRHIKL [46F_47R_49P_50V_52G_53A_54V_55F_67L_, Q9UKT9], the “log2 fold change of degron read counts” value by setting is: under setting [1], -1.2; under setting [2], -0.699; under setting [3], 1.54; (compound: thalidomide) 1.18.

For the sequence FKCSVCGHMFTQKGNLLRHIKL [46F_47K_49S_50V_52G_53H_54M_55F_67L_, Q9UKT9], the “log2 fold change of degron read counts” value under setting [1] is -3.17, the “log2 fold change of degron read counts” value under setting [2] is -3, the “log2 fold change of degron read counts” value under setting [3] is -3.02 and the “log2 fold change of degron read counts” value (compound: thalidomide) is -2.7.

Consider LICNQCGFDCTQKGNLLRHIKL [46L_47I_49N_50Q_52G_53F_54D_55C_67L_, Q9UKT9], for which the “log2 fold change of degron read counts” value runs as follows: under setting [1], -3.41; under setting [2], -3.2; under setting [3], -2.9; (compound: thalidomide) -2.97.

As to FYCDICGAMFTQKGNLLRHIKL [46F_47Y_49D_50I_52G_53A_54M_55F_67L_, Q9UKT9], the “log2 fold change of degron read counts” value reads like this: under setting [1], 2.46; under setting [2], 1.99; under setting [3], 0.476; (compound: thalidomide) -1.55.

For FRCNQCGHNFTQKGNLLRHIKL [46F_47R_49N_50Q_52G_53H_54N_55F_67L_, Q9UKT9], the “log2 fold change of degron read counts” value is, setting by setting: under setting [1], -2.02; under setting [2], -3.14; under setting [3], -2.79; (compound: thalidomide) -2.26.

Regarding FFCDVCGAPFTQKGNLLRHIKL [46F_47F_49D_50V_52G_53A_54P_55F_67L_, Q9UKT9], the “log2 fold change of degron read counts” value by setting is: under setting [1], 2.96; under setting [2], 1.95; under setting [3], 0.307; (compound: thalidomide) -0.766.

Turning to FRCNVCGAPFTQKGNLLRHIKL [46F_47R_49N_50V_52G_53A_54P_55F_67L_, Q9UKT9], the “log2 fold change of degron read counts” value runs as follows: under setting [1], 2.26; under setting [2], 2.96; under setting [3], 2.94; (compound: thalidomide) 2.77.

With FGCDVCGAPFTQKGNLLRHIKL [46F_47G_49D_50V_52G_53A_54P_55F_67L_, Q9UKT9], the “log2 fold change of degron read counts” value reads like this: under setting [1], -1.15; under setting [2], -2.27; under setting [3], -2.07; (compound: thalidomide) -2.21.

Turning to FRCDVCGAPFTQKGNLLRHIKL [46F_47R_49D_50V_52G_53A_54P_55F_67L_, Q9UKT9], the “log2 fold change of degron read counts” value is, setting by setting: under setting [1], 2.07; under setting [2], 3.3; under setting [3], 3.21; (compound: thalidomide) 2.88.

Consider FQCDVCGAPFTQKGNLLRHIKL [46F_47Q_49D_50V_52G_53A_54P_55F_67L_, Q9UKT9], for which the “log2 fold change of degron read counts” value by setting is: under setting [1], 0.996; under setting [2], 2.11; under setting [3], -0.0653; (compound: thalidomide) 2.48.

For FFCNVCGAPFTQKGNLLRHIKL [46F_47F_49N_50V_52G_53A_54P_55F_67L_, Q9UKT9], the “log2 fold change of degron read counts” value runs as follows: under setting [1], 2.8; under setting [2], 1.44; under setting [3], 0.47; (compound: thalidomide) -0.472.

As for FVCDVCGAPFTQKGNLLRHIKL [46F_47V_49D_50V_52G_53A_54P_55F_67L_, Q9UKT9], the “log2 fold change of degron read counts” value is, setting by setting: under setting [1], -0.0613; under setting [2], 2.93; under setting [3], 1.05; (compound: thalidomide) 2.09.

Consider FRCPVCGAPFTQKGNLLRHIKL [46F_47R_49P_50V_52G_53A_54P_55F_67L_, Q9UKT9], for which the “log2 fold change of degron read counts” value runs as follows: under setting [1], 3.29; under setting [2], 3.62; under setting [3], 3.27; (compound: thalidomide) 3.51.

Regarding FFCPVCGAPFTQKGNLLRHIKL [46F_47F_49P_50V_52G_53A_54P_55F_67L_, Q9UKT9], the “log2 fold change of degron read counts” value under setting [1] is 3.53, the “log2 fold change of degron read counts” value under setting [2] came to 2.84, the “log2 fold change of degron read counts” value under setting [3] was determined as 2.23 and the “log2 fold change of degron read counts” value (compound: thalidomide) was determined as 1.5.

Turning to FQCPVCGAPFTQKGNLLRHIKL [46F_47Q_49P_50V_52G_53A_54P_55F_67L_, Q9UKT9], the “log2 fold change of degron read counts” value is, setting by setting: under setting [1], 3.11; under setting [2], 3.34; under setting [3], 2.34; (compound: thalidomide) 3.87.

FQCNVCGAPFTQKGNLLRHIKL [46F_47Q_49N_50V_52G_53A_54P_55F_67L_, Q9UKT9]: the “log2 fold change of degron read counts” value runs as follows: under setting [1], 0.618; under setting [2], 2.01; under setting [3], 0.742; (compound: thalidomide) 2.69.

For the sequence FLCNVCGAPFTQKGNLLRHIKL [46F_47L_49N_50V_52G_53A_54P_55F_67L_, Q9UKT9], the “log2 fold change of degron read counts” value is, setting by setting: under setting [1], -0.289; under setting [2], 0.405; under setting [3], 1.47; (compound: thalidomide) 1.32.

Turning to FNCEICGALFTQKGNLLRHIKL [46F_47N_49E_50I_52G_53A_54L_55F_67L_, Q9UKT9], the “log2 fold change of degron read counts” value under setting [1] worked out at 0.13, the “log2 fold change of degron read counts” value under setting [2] is -1.53, the “log2 fold change of degron read counts” value under setting [3] is -0.743 and the “log2 fold change of degron read counts” value (compound: thalidomide) was -1.13.

Regarding FDCEICGAYFTQKGNLLRHIKL [46F_47D_49E_50I_52G_53A_54Y_55F_67L_, Q9UKT9], the “log2 fold change of degron read counts” value is -0.0199 under setting [1], -1.26 under setting [2], -0.229 under setting [3] and -0.2 (compound: thalidomide).

In the case of FTCNICGAMFTQKGNLLRHIKL [46F_47T_49N_50I_52G_53A_54M_55F_67L_, Q9UKT9], the “log2 fold change of degron read counts” value is, setting by setting: under setting [1], -1.09; under setting [2], -0.0854; under setting [3], 0.875; (compound: thalidomide) 0.88.

As to FDCNQCGHNFTQKGNLLRHIKL [46F_47D_49N_50Q_52G_53H_54N_55F_67L_, Q9UKT9], the “log2 fold change of degron read counts” value reads like this: under setting [1], -2.11; under setting [2], -2.61; under setting [3], -2.32; (compound: thalidomide) -2.04.

On to FFCNQCGRDFTQKGNLLRHIKL [46F_47F_49N_50Q_52G_53R_54D_55F_67L_, Q9UKT9], for which the “log2 fold change of degron read counts” value is, setting by setting: under setting [1], -2.83; under setting [2], -3.38; under setting [3], -3.07; (compound: thalidomide) -2.85.

For the sequence FGCNQCGHIFTQKGNLLRHIKL [46F_47G_49N_50Q_52G_53H_54I_55F_67L_, Q9UKT9], the “log2 fold change of degron read counts” value runs as follows: under setting [1], -1.45; under setting [2], -1.99; under setting [3], -2.4; (compound: thalidomide) -1.44.

In the case of FVCPQCGASFTQKGNLLRHIKL [46F_47V_49P_50Q_52G_53A_54S_55F_67L_, Q9UKT9], the “log2 fold change of degron read counts” value under setting [1] was -1.71, the “log2 fold change of degron read counts” value under setting [2] turned out to be 0.559, the “log2 fold change of degron read counts” value under setting [3] was 0.703 and the “log2 fold change of degron read counts” value (compound: thalidomide) is 1.25.

On to FMCEICGANFTQKGNLLRHIKL [46F_47M_49E_50I_52G_53A_54N_55F_67L_, Q9UKT9], for which the “log2 fold change of degron read counts” value is -0.123 under setting [1], 0.396 under setting [2], 2.76 under setting [3] and 1.56 (compound: thalidomide).

Take LCCNQCGFFCTQKGNLLRHIKL [46L_47C_49N_50Q_52G_53F_54F_55C_67L_, Q9UKT9]: the “log2 fold change of degron read counts” value runs as follows: under setting [1], -1.18; under setting [2], -1.17; under setting [3], -1.27; (compound: thalidomide) -0.874.
